# Data as given in PubChem BioAssay AID624483 (NMMLSC, 2012).
# Out of some 360,000 compounds screened, about 11,000 (3.1%) were called active. Another 2% or so got no clear call; they are omitted. The sample as a whole holds a higher share of actives than the screen did. Values without a mark were called inactive. No stated cut-off is given here; in the data, active means fluorescence intensity above about 16000; inconclusive means no clear call, values can overlap the other calls; inactive means below that.
# Assay: compound fluorescence in toxin protease inhibitor counterscreen, primary screen, artefact control for toxin protease inhibitor project, biochemical, multiplex microsphere, HTS (AID 624483)
# Settings: compound autofluorescence counterscreen, microsphere flow cytometry; active compounds read high
row,SMILES,fluorescence intensity
1,C=C(C)CSc1nnc(-c2ccc(C)cc2)n1N,9220
2,CCOC(=O)C1(S(=O)(=O)c2ccccc2)CCN(Cc2ccccc2)CC1,25000 (active)
3,Cc1ccc2c(O)c(Cc3ccccc3)c(=O)[nH]c2n1,3740
4,Clc1ccc(-c2nnc(SCc3nc4ccccc4s3)o2)cc1,2530
5,c1ccc2[nH]c(-c3nc4ccccc4[nH]3)nc2c1,16500 (active)
6,COc1cccc(CNc2nc(NCc3ccccc3OC)nc3ccsc23)c1,2990
7,CCN(CC(=O)Nc1ccc(OC)cc1)C(=O)c1ccc(Cl)c(S(=O)(=O)N2CCCC2)c1,3470
8,Cc1ccc(S(=O)(=O)N2CCN(C(=O)CN3C(=O)NC(C)(c4ccc(Cl)cc4)C3=O)CC2)c(C)c1 (centres undefined),3900
9,CC(=NCC1CCCO1)c1c(O)[nH]c(=O)[nH]c1=O (centres undefined),2530
10,COc1ccc(NC(=O)CSc2nnc(-c3cccs3)n2Cc2ccco2)cc1OC,10300
11,N#CC1=C(N)Oc2cc(O)ccc2C1C1CCCCC1 (centres undefined),4810
12,CCN(CC(=O)NCCc1ccccc1)S(=O)(=O)c1ccc(C)cc1,2180
13,CCCCNC(=O)CCNC(=O)c1ccc(C(C)(C)C)cc1,20300 (active)
14,CC(C)Cc1ccc(-c2cc3nc(NCc4cccc(Cl)c4)ccn3n2)cc1,3700
15,O=C(CCC(=O)NNc1nc2ccccc2c2nc(-c3ccccc3)nn12)NCCCN1CCCC1=O,2420
16,Cc1cccc(C)c1N1CCN(S(=O)(=O)N2CCOCC2)CC1,23800 (active)
17,COc1ccc(/C=C2\CCCC3C2=NN(C(=O)c2scnc2C)C3c2ccc(OC)cc2)cc1 (centres undefined),22800 (active)
18,COCCNC(=O)C1CCCN(Cc2ccccc2Cl)CC1 (centres undefined),3660
19,CCCCN(CCCC)CCNC(=O)CN1C(=O)COc2ccc(S(=O)(=O)N3CCOCC3)cc21,5470
20,CC(=O)Oc1ccc(Cn2c(C)c(C(=O)NCc3ccc(C#N)cc3)sc2=O)cc1,5590
21,CC(C)(C)Cc1c(C2CCCCC2)nc2ccc(Br)cn12,5440
22,O=C(O)C(=Cc1ccccc1[N+](=O)[O-])c1ccccc1,3020

row,SMILES,fluorescence intensity
1,CCCCCCNC(=O)CSc1nccn1Cc1ccccc1,9260
2,CCOC(=O)[C@H]1[C@H]2COc3ccc(Cl)cc3[C@@H]2N2C(=O)c3cc(C)ccc3NC(=O)[C@@]12C,3320
3,COCCNC(=O)c1ccc(Cn2c(SCC(=O)NCC3CCCO3)nc3ccc(Br)cc3c2=O)cc1 (centres undefined),5480
4,O=C(Nc1ccc2c(c1)OCCO2)C1c2ccccc2OCC(=O)N1Cc1ccccn1 (centres undefined),5110
5,CCCc1nc2c([nH]1)C(c1cccnc1)C(C#N)=C(N)O2 (centres undefined),7630
6,CC(C)(C)OC(=O)N/N=C/c1ccc(C(=O)O)cc1,2640
7,O=C(NCCc1csc(-c2ccccc2)n1)c1ccccc1F,3720
8,Cc1cc(CNCc2c(C(=O)N(C)Cc3ccccc3)nc3ccccn23)nn1C,2160
9,C=CCc1ccc(OCCOc2cccc(/C=N/n3cnnc3)c2)c(OC)c1,2600
10,CCN(CC)CCN(C)C(c1ccnc2ccccc12)c1nnnn1-c1ccc2c(c1)OCCO2 (centres undefined),4670
11,O=C1OC(NC(=O)c2ccccc2)C(N2CCOCC2)=C1Cl (centres undefined),21900 (active)
12,COc1cc(C(=O)NN(CCC#N)C2=NS(=O)(=O)c3ccccc32)cc(OC)c1OC,4420
13,Cc1ccc2c(c1)N(CC(=O)N1CCCc3ccccc31)C(=O)C(C)O2 (centres undefined),22200 (active)
14,CC/S(CC1CC1(Cl)Cl)=N\S(=O)(=O)c1ccc(C)cc1 (centres undefined),19500 (active)
15,CCOc1cc2[nH]c(=S)n(CCCN3CCCC3=O)c(=O)c2cc1OCC,5800
16,CN(C)/C=C(\C#N)C(=O)c1cccnc1Oc1cccc(F)c1,15200
17,O=C(NCc1ccc(F)cc1)C(c1ccccc1)N(C(=O)c1csnn1)C1CC1 (centres undefined),2770
18,COc1ccc(-c2nnc(-c3ccc4ccccc4c3)o2)cc1,3860
19,COC(=O)c1ccc2nc(-c3ccc(F)cc3)c(Cc3ccc(C)cc3)n2c1,7460
20,Cc1cc(C)cc(-c2nnc(SCC(=O)NC3CC3)o2)c1,8900
21,CC(NC(=O)Nc1ccc2c(c1)OCO2)c1ccncc1 (centres undefined),2060
22,CCCC(NS(=O)(=O)c1ccc(OC)cc1)C(=O)O (centres undefined),20900 (active)

row,SMILES,fluorescence intensity
1,CCOC(=O)c1ccc(-c2ccc3ncnc(N(C)Cc4sccc4C)c3c2)o1,3710
2,CCCNC(=O)c1cc(C2CCCCN2C(=O)OC)on1 (centres undefined),3000
3,O=C(COc1ccc(Br)cc1)OCC(=O)c1ccc[nH]1,3140
4,CC1(C)CC(CC(=O)O)C(=O)O1 (centres undefined),4100
5,CC(=O)NCC(=O)N1CCC(n2nccc2NC(=O)CCCc2ccccc2)CC1,6400
6,COc1cc(NS(=O)(=O)c2ccccc2)ccc1-n1nc(C)cc1C,17700 (active)
7,c1cnn(-c2cc(N3CCOCC3)ncn2)c1,17000 (active)
8,CN(Cc1ccccc1)C(=O)COc1ccccc1,2850
9,COc1ccccc1-c1cc(C(=O)N2CCCCC2)no1,4320
10,COc1ccc(OC)c(NC(=O)N[C@H](Cc2ccccc2)C(=O)NN)c1,5710
11,Cc1occc1C(=O)Nc1nnc(C2CCCCC2)s1,22300 (active)
12,Cc1ccc(N(CC(=O)Nc2cccc(N(C)S(C)(=O)=O)c2)S(C)(=O)=O)cc1,24500 (active)
13,O=S1(=O)CC(N2CCC(Cc3ccccc3)CC2)CN1Cc1ccccc1 (centres undefined),6300
14,CCCNC(=O)C1(C)CCN(C(=O)c2cc(F)ccc2C)C1 (centres undefined),3600
15,CC(=O)c1ccc(Nc2nc(C(N)c3ccccc3Cl)cs2)cc1 (centres undefined),3780
16,CC(=O)C1=CCC(c2ccccc2)N(S(=O)(=O)c2ccc(C)cc2)C1 (centres undefined),4360
17,CC1(C)CC(=O)C2=C(C1)N=C1SCCC(=O)N1C2c1ccc(C(F)(F)F)cc1 (centres undefined),22500 (active)
18,COc1cccc(C(O)c2nc(-c3ccc(C)c(C)c3)cs2)c1 (centres undefined),3830
19,Cc1cc(C)c(S(=O)(=O)NN=C2c3ccccc3[C@H]3Cc4csc[n+]4[C@@H]23)c(C)c1,5040
20,COc1ccc(OC)c(C(=O)c2coc3ccc(OC)cc23)c1,2950
